Experimental data as given in PubChem BioAssay.
Activity calls are given as the source filed them.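 How the source made its calls, unless noted: active means inhibition of the reporter signal at or above 50%; inactive means inhibition below 50%.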

experiment: blockers of RIG-like receptor reporter activation – cell-based, Sendai virus stimulus, luciferase, 10K MLSCN set, TLR/RLR signaling modifier project, primary screen (AID 602276;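 active means inhibition at or above 50% at 10 µM; inactive means inhibition below 50%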;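 further: firefly luciferase from ISG56 promoter only with Renilla not read in this screen; 0% = Sendai virus plus DMSO and 100% = medium plus DMSO without virus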); conditions: HEK293 RL24 IRF3 luciferase reporter, at 10 µM, active compounds read high

Row | Compound | inhibition
1 | Cc1cccc(-n2nnc(C(=O)NCc3ccccc3)c2N)c1 | 9.81% (inactive)
2 | N#Cc1c(NC(=O)CSc2nc(N)cc(=O)[nH]2)sc2c1CCCCCC2 | -11.2% (inactive)
3 | COc1ccccc1NC(=O)C1=C(C)Nc2ncnn2C1c1ccc(C)o1 (centres undefined) | 19.9% (inactive)
4 | CCN(C(=O)CN1CCN(c2ccccc2OC)CC1)c1c(N)n(Cc2ccccc2)c(=O)[nH]c1=O | 9.1% (inactive)
5 | COCCn1c(SCC(=O)Nc2nnc(C)s2)nnc1-c1ccncc1 | 18.4% (inactive)
6 | CCn1c(CC(=O)Nc2cccc(OC)c2)nnc1SCC(=O)Nc1nccs1 | 4.04% (inactive)
7 | O=C(NC1CCCc2ccccc21)C1CCN(S(=O)(=O)c2cnc[nH]2)CC1 (centres undefined) | 4% (inactive)
8 | O=C(NC1(C(F)(F)F)NC(=O)N(Cc2ccco2)C1=O)c1cccnc1 (centres undefined) | 9.43% (inactive)
9 | CCn1ncc(C2=NOC(C(=O)NCc3ccc(Cl)cc3)C2)c1C (centres undefined) | 2.33% (inactive)

experiment: TLR3 IRF3 reporter activation blockers – cell-based, poly I:C stimulus, luciferase, 10K MLSCN set, primary screen (AID 602277); conditions: HEK293-TLR3 RL24 IRF3 luciferase reporter, at 10 µM, active compounds read high

Row | Compound | inhibition
10 | Cc1ccc(S(=O)(=O)c2nc(-c3ccco3)oc2SCC(=O)NCC2CCCO2)cc1 (centres undefined) | 18.5% (inactive)
11 | CC(=O)NCC(=O)OC(C)C(=O)Nc1ccc(C(C)=O)cc1 (centres undefined) | 0.897% (inactive)
12 | CCSc1nc2c(c(=O)n1CC)SC(C)C2 (centres undefined) | 18.7% (inactive)
13 | Cn1cnnc1SCC(=O)Nc1sc2c(c1C#N)CCCCC2 | -31.5% (inactive)
14 | Cc1nc2ccccc2c(=O)n1NC(=O)c1c(O)c2c(n(CC(C)C)c1=O)CCCC2 | 13.4% (inactive)
15 | Cc1ccc(S(=O)(=O)N(C)c2ccc(OCC(=O)OCc3c(C)noc3C)cc2)cc1 | 14.5% (inactive)
16 | Cn1cccc1C(=O)NC(=O)CSc1nnc(C2CC2)n1-c1ccccc1 | 9.42% (inactive)
17 | CC(=O)Nc1nc(C)c(-c2csc(Nc3ccc(O)cc3)n2)s1 | 9.01% (inactive)
18 | COc1ccc(-c2cnc(SCC(=O)Nc3ccc4c(c3)OCO4)n2Cc2ccco2)cc1 | 36.8% (inactive)
19 | CCOc1cc(C2C(C(=O)c3ccccc3)=C(C(=O)OC)Nc3nnnn32)ccc1O (centres undefined) | 11.1% (inactive)
20 | CCCCC(CC)C(=O)Nc1ccc(Cl)cn1 (centres undefined) | 17.2% (inactive)
21 | O=C(COn1nnc2ccc(C(F)(F)F)cc21)Nc1nnc(-c2ccccc2)o1 | 10.1% (inactive)
22 | CCCCC(=O)Nc1nn(CCC)c2nc3ccccc3cc12 | -0.131% (inactive)
23 | COc1ccccc1C(=O)n1nc(-c2ccccc2)nc1N | 11.1% (inactive)
24 | O=C(OCc1cccs1)c1ccccc1NS(=O)(=O)c1ccc2c(c1)OCCO2 | -18.1% (inactive)
25 | COC(=O)c1oc2ccc(Br)cc2c1NC(=O)CN1CCN(C)CC1 | 6.76% (inactive)
26 | O=C(OCc1nnc(-c2ccccc2)o1)c1ccc(S(=O)(=O)NCc2ccco2)cc1 | 2.67% (inactive)
27 | CCOC(=O)CSc1nnc(CNC(=O)c2cccs2)n1-c1cc(OC)ccc1OC | 17.5% (inactive)
28 | CCn1c2ccccc2c2cc(NC(=O)Cc3ccc(S(=O)(=O)N4CCOCC4)s3)ccc21 | 26.4% (inactive)
29 | Cn1c2c(c(=O)[nH]c1=O)C(NC(=O)c1ccco1)(C(F)(F)F)C(=O)N2 (centres undefined) | 6.27% (inactive)

Row | Compound | inhibition
30 | Cn1c(CCCNC(=O)c2ccccc2)nc2ccccc21 | 1.35% (inactive)
31 | Cc1ccccc1N(CC(=O)NCC1CCCO1)C(=O)C1(C)CC(=O)N=C2C=CC=CN21 (centres undefined) | 1.93% (inactive)
32 | O=C(CSc1nnnn1-c1ccccc1)Nc1nsc(-c2ccc(Cl)cc2)n1 | 15.1% (inactive)
33 | COc1ccccc1N1CCN(CCCNC(=O)Nc2ccccc2)CC1 | 23.9% (inactive)
34 | CS(=O)(=O)N1CCN(CC2CC3C=CC2C3)CC1 (centres undefined) | 25.1% (inactive)
35 | COc1ccc(-n2ncc3c(NCc4ccc5c(c4)OCO5)ncnc32)cc1 | -24.9% (inactive)
36 | O=S(=O)(NCCc1csc(-c2ccccc2)n1)c1ccc2c(c1)OCCO2 | 9.91% (inactive)
37 | c1ccc(CC2CCN(Cc3nc(-c4ccccc4)no3)CC2)cc1 | -19% (inactive)
38 | CCC(NS(=O)(=O)c1ccc(C)cc1)C(=O)N1CCC2(O)CCCCC2C1 (centres undefined) | 14.3% (inactive)
39 | O=C(CSc1nnnn1Cc1ccccc1)Nc1ccc2c(c1)OCO2 | 2.13% (inactive)
40 | COc1cccc(-n2c(C)nc3c(cnn3-c3ccc(Cl)cc3)c2=O)c1 | 4.48% (inactive)
41 | Cc1cccc(-n2nnc(C(=O)NCc3ccccc3)c2N)c1 | 9.19% (inactive)
42 | N#Cc1c(NC(=O)CSc2nc(N)cc(=O)[nH]2)sc2c1CCCCCC2 | -48.5% (inactive)
43 | COc1ccccc1NC(=O)C1=C(C)Nc2ncnn2C1c1ccc(C)o1 (centres undefined) | 20.2% (inactive)
44 | CCN(C(=O)CN1CCN(c2ccccc2OC)CC1)c1c(N)n(Cc2ccccc2)c(=O)[nH]c1=O | 25.4% (inactive)
45 | COCCn1c(SCC(=O)Nc2nnc(C)s2)nnc1-c1ccncc1 | -2.25% (inactive)
46 | CCn1c(CC(=O)Nc2cccc(OC)c2)nnc1SCC(=O)Nc1nccs1 | 21.5% (inactive)
47 | O=C(NC1CCCc2ccccc21)C1CCN(S(=O)(=O)c2cnc[nH]2)CC1 (centres undefined) | 19.5% (inactive)
48 | O=C(NC1(C(F)(F)F)NC(=O)N(Cc2ccco2)C1=O)c1cccnc1 (centres undefined) | 12.8% (inactive)
49 | CCn1ncc(C2=NOC(C(=O)NCc3ccc(Cl)cc3)C2)c1C (centres undefined) | 86.7% (active)
